From the supplement of paper PMC12350171
Where a name gives a salt, the structure may show the parent alone.
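Also: active when median AUC fell below 0.1.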

What follows are molecules tested on S. enterica typhimurium WT (assay: growth AUC normalised to DMSO control (median) (fraction of control); higher = less growth inhibition, active = hit call of the paper). Details: 20 µM;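 active = normalised median growth AUC below 0.1 of DMSO control; inactive = AUC 0.1 or higher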.
In short: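 Anaerobic growth was tracked hourly at OD578 for 24 h in 96-well plates of mGAM seeded at OD578 0.01 with each approved-drug library compound at 20 μM and 1% DMSO. Strains had first been passaged twice overnight without oxygen. Three biological replicates were run. The reported median is the area under the curve, calculated by the trapezoidal rule on curves truncated at entry into stationary phase and normalised to vehicle wells on the same plate.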
For Cc1cc(/C=C/c2ccc3cc(N(C)C)ccc3[n+]2C)c(C)n1-c1ccccc1 [Pyrvinium pamoate], the “growth AUC normalised to DMSO control” value was 1.02 (inactive). CN1CCN(c2c(F)cc3c(=O)c(C(=O)O)cn(CCF)c3c2F)CC1 [Fleroxacin] was tested, and the “growth AUC normalised to DMSO control” value was 0.00801 (active). For CC(C)OC(=O)C(C)(C)Oc1ccc(C(=O)c2ccc(Cl)cc2)cc1 [Fenofibrate], the “growth AUC normalised to DMSO control” value was 1 (inactive). With Cc1cn([C@H]2C[C@H](N=[N+]=[N-])[C@@H](CO)O2)c(=O)[nH]c1=O [Zidovudine] the “growth AUC normalised to DMSO control” value was 0.304 (inactive). In the case of CCC1(c2ccccc2)C(=O)NCNC1=O [Primidone], the “growth AUC normalised to DMSO control” value is reported as 1 (inactive). For COc1ccnc(C[S+]([O-])c2nc3cc(OC(F)F)ccc3[nH]2)c1OC (stereo not drawn) [Pantoprazole sodium], the “growth AUC normalised to DMSO control” value was 1.01 (inactive). CO/N=C1\CN(c2nc3c(cc2F)c(=O)c(C(=O)O)cn3C2CC2)CC1CN (stereo not drawn) [Gemifloxacin mesylate] was tested, and the “growth AUC normalised to DMSO control” value was 0.0112 (active). O=C(C1CCCCC1)N1CC(=O)N2CCc3ccccc3C2C1 (stereo not drawn) [Praziquantel] was tested, and the “growth AUC normalised to DMSO control” value was 1.01 (inactive). In the case of CC(/C=C1\SC(=S)N(CC(=O)O)C1=O)=C\c1ccccc1 [Epalrestat], the “growth AUC normalised to DMSO control” value is reported as 1.01 (inactive). For CC(=O)Oc1ccc(C(c2ccc(OC(C)=O)cc2)c2ccccn2)cc1 [Bisacodyl], the “growth AUC normalised to DMSO control” value was 1.01 (inactive). In the case of Cn1c(=O)c2[nH]cnc2n(C)c1=O [Aminophylline], the “growth AUC normalised to DMSO control” value is reported as 0.993 (inactive). With N[C@@H](Cc1ccc(O)c(O)c1)C(=O)O [Levodopa] the “growth AUC normalised to DMSO control” value was 0.973 (inactive). CCCSS/C(CCO)=C(/C)N(C=O)Cc1cnc(C)nc1N [Prosultiamine] was tested, and the “growth AUC normalised to DMSO control” value was 0.997 (inactive).
